Assay [1] is described as follows: NCI Yeast Anticancer Drug Screen. Data for the rad50 strain (AID 155).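 Note: 0% = growth of vehicle-only cultures of the same strain.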 To be noted: S. cerevisiae rad50 strain growth inhibition; at 50.0 µM; active compounds read high. In outline:
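Growth of the mutant yeast was measured after compound exposure and referenced to vehicle-treated cultures.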

Assay [2] is described as follows: NCI Yeast Anticancer Drug Screen. Data for the mec2-1 strain (AID 157). To be noted: S. cerevisiae mec2-1 strain, at 50.0 µM, active compounds read high. In outline: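 mec2-1 yeast strain, carrying an alteration in DNA damage repair or cell cycle control, was exposed to compounds; growth inhibition was measured relative to vehicle-treated controls.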
Assay [3] is described as follows: NCI Yeast Anticancer Drug Screen. Data for the sgs1 mgt1 strain (AID 161).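 Note: 0% = growth of cultures given vehicle only.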 To be noted: S. cerevisiae sgs1 mgt1 strain, at 50.0 µM, active compounds read high. In outline:
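Yeast cells carrying a defined DNA-repair defect were exposed to test compounds. Growth inhibition was measured relative to vehicle-treated controls.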

The nature of assay [4]: NCI Yeast Anticancer Drug Screen. Data for the cln2 rad14 strain (AID 165).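 Note: 0% = growth equal to vehicle treated cultures.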 To be noted: S. cerevisiae cln2 rad14 strain, at 50.0 µM, active compounds read high. In outline:
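Yeast carrying cln2 and rad14 alterations (cell cycle control and DNA damage repair) were exposed to compounds. Growth inhibition was measured against vehicle-treated controls.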

Assay [5] is described as follows: NCI Yeast Anticancer Drug Screen. Data for the bub3 strain (AID 167). To be noted: S. cerevisiae bub3 mutant strain, at 50.0 µM, active compounds read high. In outline: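 Whole-cell yeast assay. The mutant strain was incubated with compounds, and growth inhibition was determined by comparison with vehicle-treated cells.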
The nature of assay [6]: NCI Yeast Anticancer Drug Screen. Data for the mlh1 rad18 strain (AID 175). To be noted: S. cerevisiae mlh1 rad18 strain growth inhibition; at 50.0 µM; active compounds read high. In outline:
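Growth inhibition of the yeast strain was measured after compound exposure and expressed relative to vehicle-treated controls. The strain carries defined defects in DNA damage repair.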

The structures appear in SMILES notation. Where “and” joins values, the source holds several entries; their conditions need not be identical. Identical values can stand only once. The panel holds about 79,000 compounds, 15% with a hit somewhere; the sample as a whole holds those more often. Unmarked numbers belong to inactive results. Calls of active or inactive are those of the source. Cut-off read from the data, not from the text of the source: active = growth inhibition above about 70%; inactive = the rest.

As to `NC(=NCc1ccccc1)N[N+](=O)[O-]`, the growth inhibition in assay [1] is -7.3%; in assay [2], 3.65%; in assay [3], -10.6%; in assay [4] it was 17.7%; in assay [5] it was 30.7%; in assay [6], -3.15%.

Regarding `COc1ccc([C@H]2N[C@@H]2c2ccccn2)cc1`, the growth inhibition was 3.25% in assay [1]; -1.5% in assay [2]; -7.2% in assay [3]; 17.1% in assay [4]; 4.8% in assay [5]; 20.9% in assay [6].

Turning to `O=c1cc(O)c1=O`, the growth inhibition in assay [1] is 23.2%; in assay [2], 18%; in assay [3], -6.05%; in assay [4] it was 14.9%; in assay [5] it was 16.8%; in assay [6], 31.9%.

As for `O=c1oc2cc(O)ccc2c(O)c1C(c1cccnc1)c1c(O)c2ccc(O)cc2oc1=O`, the growth inhibition in assay [1] is 0.75%; in assay [2], 1.25%; in assay [3], 11.7%; in assay [4], -0.05%; in assay [5], -0.5%; in assay [6], -80.5%.

With `CC1(C)N=C(N)N=C(N)N1c1ccc(CCCCc2ccccc2S(=O)(=O)F)c(Cl)c1`, the growth inhibition was 99.5% (active) in assay [1]; 99.7% (active) in assay [2]; 99.7% (active) in assay [3]; 99.4% (active) in assay [4]; 99.5% (active) in assay [5]; 99.7% (active) in assay [6].

`COc1cccc(C=O)c1OC`: the growth inhibition in assay [1] was 15.8% and 43.1%; in assay [2], 2.2% and 24.1%; in assay [3] it was 4.2% and 20.9%; in assay [4], 27.1% and -7.95%; in assay [5], 3.5% and 12.7%; in assay [6], 47% and 37.1%.

Regarding `Cc1ccc(OP(=O)(Oc2ccc(C)c(C)c2)Oc2ccc(C)c(C)c2)cc1C`, the growth inhibition in assay [1] was -3.7%; in assay [2], -8.55%; in assay [3], -9.15%; in assay [4], -8.95%; in assay [5] it was 5.2%; in assay [6] it was -17%.

For the compound `CCN1CCCc2cc3c(C(F)(F)F)cc(=O)oc3cc21`, the growth inhibition in assay [1] is -6.3%; in assay [2], -12.4%; in assay [3] it was -10%; in assay [4], -4.05%; in assay [5] it was -6.45%; in assay [6] it was -11.8%.

With `O=C(NC(=S)N1CC1)c1ccccc1`, the growth inhibition is -13.9% in assay [1]; -43.4% in assay [2]; -7% in assay [3]; -7.8% in assay [4]; -26.4% in assay [5]; -36.3% in assay [6].

For the compound `c1ccc(CCN2CCOCC2)nc1`, the growth inhibition was 17.3% in assay [1]; 1.6% in assay [2]; -8.95% in assay [3]; 52% in assay [4]; 4.55% in assay [5]; 3.85% in assay [6].

Take `Cc1ccc(SP(=S)(Sc2ccc(C)cc2)Sc2ccc(C)cc2)cc1`: the growth inhibition was 11.7% in assay [1]; -65.8% in assay [2]; -4.15% in assay [3]; -29.9% in assay [4]; -12.2% in assay [5]; 10% in assay [6].

Consider `CCN(CC)C1C=CCCC1` (stereo not drawn), for which the growth inhibition was -18.1% in assay [1]; -8.05% in assay [2]; -20.1% in assay [3]; 0.75% in assay [4]; -11.7% in assay [5]; -7.3% in assay [6].

With `CCOC(=O)Cc1ccccc1`, the growth inhibition is 24.1% in assay [1]; -5.85% in assay [2]; -1.95% in assay [3]; -2.05% in assay [4]; 9.25% in assay [5]; 23.8% in assay [6].

In the case of `CCOP(=O)(NC12CC3CC(CC(C3)C1)C2)OCC`, the growth inhibition is -1.5% in assay [1]; 8.2% in assay [2]; -7.5% in assay [3]; 5.25% in assay [4]; 19.6% in assay [5]; -18.2% in assay [6].

Regarding `C=CC(=O)NCNC(=O)C=C`, the growth inhibition in assay [1] is 21.9% and 5.15%; in assay [2], 19.3% and 1.85%; in assay [3] it was 8.75% and -4.05%; in assay [4] it was 10.6% and 4.3%; in assay [5] it was 5.25% and -11.3%; in assay [6], -15.8% and -2.9%.

Regarding `c1ccc2c(c1)CN1Cc3ccccc3C2C1`, the growth inhibition is 6.6% in assay [1]; -12.3% in assay [2]; -13.5% in assay [3]; -13.7% in assay [4]; 2.65% in assay [5]; -6.35% in assay [6].

On to `CC[P+](C#Cc1ccccc1)(c1ccccc1)c1ccccc1`, for which the growth inhibition in assay [1] was 85.8% (active); in assay [2] it was 88.9% (active); in assay [3], 89% (active); in assay [4] it was 87.2% (active); in assay [5], 87.4% (active); in assay [6], 87.5% (active).

For the compound `COc1cccc(OC)c1CCN`, the growth inhibition in assay [1] was -27.9%; in assay [2], -5.3%; in assay [3], -11.4%; in assay [4], -1.1%; in assay [5], -24.8%; in assay [6], -36%.

Consider `CC[C@H]1CN2CCc3c([nH]c4ccccc34)[C@@H]2C[C@@H]1/C(=C/OC)C(=O)OC` (tested in a mixture with another compound), for which the growth inhibition in assay [1] was -23.2%; in assay [2], -25.6%; in assay [3] it was -24.6%; in assay [4], 3.6%; in assay [5] it was -32.9%; in assay [6], -13.9%.

Consider `N#CCCNCCC#N`, for which the growth inhibition in assay [1] was 3.95% and 11.8% and 12.2%; in assay [2], 4.4% and -11.6% and 3.15%; in assay [3], -6.05% and 9.35% and -2.9%; in assay [4], -41.6% and 25.7% and 16.1%; in assay [5], -4.95% and 8.65% and 1.45%; in assay [6], 6.15% and 13.7% and 14.7%.

Turning to `CN1CN(c2ccccc2)C2(CCN(CCCSc3ccccc3NC(=O)/C=C/c3ccccc3)CC2)C1=O`, the growth inhibition in assay [1] was 20%; in assay [2], -3.95%; in assay [3], 18.8%; in assay [4], 18.9%; in assay [5], 41.3%; in assay [6], 34.2%.

For the compound `COc1ccc2c(c1O)CNCC2c1ccc(O)cc1O` (stereo not drawn), the growth inhibition in assay [1] is 0.6%; in assay [2] it was -12%; in assay [3] it was -7.25%; in assay [4] it was -11.9%; in assay [5], -24.8%; in assay [6] it was -2%.

Regarding `CC(=O)Oc1cccc2c1C(=O)C(C(=O)C=O)C1C(C=O)OC(C)(C)OC21C` (stereo not drawn), the growth inhibition is 29.6% in assay [1]; 0.1% in assay [2]; 33.6% in assay [3]; 14.8% in assay [4]; 16.8% in assay [5]; 12.1% in assay [6].

Turning to `CCCCCCCCCC[As](=O)(O)O`, the growth inhibition in assay [1] is 41.8%; in assay [2], 22.2%; in assay [3], 8.6%; in assay [4] it was 21.9%; in assay [5], 18.9%; in assay [6], 16.9%.

Consider `CC(C)CCCC(C)CO[P+](=O)OCC(C)CCCC(C)C` (stereo not drawn), for which the growth inhibition in assay [1] is 31.9%; in assay [2] it was 7.4%; in assay [3], 18.5%; in assay [4] it was 20.4%; in assay [5], 5.8%; in assay [6], 1.25%.

In the case of `O=P1(N(CCCl)CCCl)Nc2cc3ccccc3cc2N1`, the growth inhibition in assay [1] was -5.65%; in assay [2] it was -15.7%; in assay [3] it was -4.45%; in assay [4], -108%; in assay [5], -15.5%; in assay [6], -14.6%.

For `COc1cc(=O)oc(/C=C/C=C/C=C/C(C)=C\C2(C)OC(C)C(C)(O)C2O)c1C` (stereo not drawn), the growth inhibition in assay [1] was 6.3%; in assay [2] it was -8.35%; in assay [3] it was 3.35%; in assay [4], -9.4%; in assay [5], -20.4%; in assay [6], -0.95%.

For `O=C(NC(CSC(c1ccccc1)(c1ccccc1)c1ccccc1)C(=O)O)OCc1ccccc1` (stereo not drawn), the growth inhibition in assay [1] is 63.7%; in assay [2] it was 99.5% (active); in assay [3], 98.5% (active); in assay [4], 51.9%; in assay [5], 47.6%; in assay [6] it was 58.8%.

For `CN(C)c1ccc(C(=O)CCCN2CCC3(CC2)C(=O)NCN3c2ccccc2)cc1`, the growth inhibition in assay [1] is -13.9%; in assay [2], 8.95%; in assay [3], 5.9%; in assay [4] it was -40.8%; in assay [5] it was -1.05%; in assay [6] it was -11.5%.

Consider `CC(=O)C1C=NCCN=CC(C(C)=O)C(C)=NCCCN=C1C.[Ni]` (stereo not drawn), for which the growth inhibition in assay [1] is 10.7%; in assay [2], 4.3%; in assay [3], 14.4%; in assay [4], -2.2%; in assay [5], 8.7%; in assay [6], 18.5%.

Turning to `O=C1c2c(ccc3ccccc23)CN2CCCCC12` (stereo not drawn), the growth inhibition in assay [1] was 42.2%; in assay [2], 19.6%; in assay [3], 61.9%; in assay [4], 14%; in assay [5], 40.4%; in assay [6] it was 45.2%.

For `CC(O)CCC(=O)c1ccoc1` (stereo not drawn), the growth inhibition in assay [1] is 6.4%; in assay [2], 10.7%; in assay [3], 1.45%; in assay [4] it was 8.15%; in assay [5], 14.3%; in assay [6], -71.7%.

As to `O=c1cccc2n1CC1CNCC2C1` (stereo not drawn), the growth inhibition in assay [1] is 10.6%; in assay [2], 13.4%; in assay [3] it was -16.2%; in assay [4], 7.65%; in assay [5], 15.7%; in assay [6], -22.1%.

`O=C(CC(=O)C(F)(F)F)c1ccco1`: the growth inhibition in assay [1] is 34%; in assay [2], -25.9%; in assay [3], -19.1%; in assay [4] it was -49.8%; in assay [5], -16.5%; in assay [6] it was -8.45%.

In the case of `CC1COC(Nc2cccc3c2CCCC3)=N1` (stereo not drawn), the growth inhibition in assay [1] was -10.1%; in assay [2], -13.7%; in assay [3], -10.6%; in assay [4], -34%; in assay [5], -8.1%; in assay [6] it was 3%.

On to `O=C(O)COc1ccccc1`, for which the growth inhibition in assay [1] was 10.9% and -7.6%; in assay [2] it was 9.2% and 1.65%; in assay [3], 5.8% and -36.2%; in assay [4], -16.6% and 6.7%; in assay [5], -10.2% and -17.4%; in assay [6] it was -13.2% and -0.15%.

Take `O=C(NC1CC1)c1c(O)[nH]c(=S)[nH]c1=O`: the growth inhibition in assay [1] is -3%; in assay [2], -8.2%; in assay [3], -12.8%; in assay [4], 16.6%; in assay [5], -6.15%; in assay [6], -17.1%.

Turning to `O=c1cc(O)c2ccccc2o1`, the growth inhibition in assay [1] was 26.1%; in assay [2], -1.55%; in assay [3], -4.1%; in assay [4] it was 15.6%; in assay [5], -10.2%; in assay [6], 14.3%.

(Values after PubChem BioAssay (NCI).)
